Active and inactive are the calls of the source. Unless noted, how the calls were made is not given here.
How the values were obtained:
[1] = HepG2 liver cancer cell viability effects, profiling panel, resazurin fluorescence, 24 h, PK04 Diversity Set (AID 1172); settings: higher = more signal
[2] = basal S. cerevisiae growth modulation, no modifier, primary screen, OD600, strain BY4716, 24 h, basal condition (AID 1173); settings: OD600, 24 h, higher = more signal, called active from +8 up or from −8 down
[3] = MM1S myeloma cell viability, profiling panel, resazurin fluorescence, basal, 24 h, PK04 Diversity Set (AID 1174); settings: higher = more signal, called active from +8 up or from −8 down;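 further: MM1S multiple myeloma cell line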
[4] = biological target: Dihydroorotate dehydrogenase (quinone), mitochondrial (Plasmodium falciparum (isolate 3D7)) (UniProt Q08210); assay: PfDHODH enzyme inhibitors, primary screen, biochemical, C-terminal His tag, absorbance 600 nm (AID 1175); settings: DCIP absorbance 600 nm, higher = more signal, called active from +8 up or from −8 down;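 further: recombinant parasite enzyme with a five histidine tag at its C terminus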
Sequence of Dihydroorotate dehydrogenase (quinone), mitochondrial (Plasmodium falciparum (isolate 3D7)) (Q08210 whole entry, looked up): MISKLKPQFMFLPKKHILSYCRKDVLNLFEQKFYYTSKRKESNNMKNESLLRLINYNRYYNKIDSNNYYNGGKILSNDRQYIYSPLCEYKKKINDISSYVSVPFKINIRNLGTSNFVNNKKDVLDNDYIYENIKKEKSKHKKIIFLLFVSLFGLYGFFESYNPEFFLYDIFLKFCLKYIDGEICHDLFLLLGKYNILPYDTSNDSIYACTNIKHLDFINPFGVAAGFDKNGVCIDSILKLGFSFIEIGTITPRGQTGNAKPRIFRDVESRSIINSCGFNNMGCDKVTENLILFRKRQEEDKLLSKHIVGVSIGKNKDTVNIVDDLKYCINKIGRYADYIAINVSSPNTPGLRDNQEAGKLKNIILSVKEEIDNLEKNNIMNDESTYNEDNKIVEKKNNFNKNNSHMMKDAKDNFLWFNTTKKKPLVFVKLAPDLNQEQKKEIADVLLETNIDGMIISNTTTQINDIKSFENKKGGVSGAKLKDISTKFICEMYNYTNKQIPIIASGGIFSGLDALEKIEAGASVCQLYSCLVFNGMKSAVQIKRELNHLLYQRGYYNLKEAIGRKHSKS

[5] = P. aeruginosa biofilm formation inhibitors, primary screen, strain PAO1, LB-PBS medium, absorbance 600 nm (AID 1176); settings: P. aeruginosa PAO1 growth/biofilm, A600, 12 h; higher = more signal
[6] = S. cerevisiae RM11-1a growth modifiers, primary screen, strain RM11-1a, OD600, basal, 24 h (AID 1177); settings: OD600, 24 h, higher = more signal, called active from +8 up or from −8 down;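 further: cultures grown under basal conditions with no added stressor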
[7] = E. coli acrAB mutant growth effects, primary screen, E. coli filamentation inducers, strain DRC39, OD650, 24 h (AID 1178); settings: higher = more signal, called active from +8 up or from −8 down;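 further: growth measured as culture turbidity by optical density at 650 nm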
[8] = E. coli acrAB mutant growth effects, primary screen, E. coli filamentation inducers, strain DRC39, OD650, 48 h (AID 1179);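 further: screen aims at cell division blockers that make cells filament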; settings: E. coli DRC39 delta-acrAB growth, higher = more signal, called active from +8 up or from −8 down
[9] = RPMI8226 myeloma cell viability, profiling panel, resazurin fluorescence, basal, 24 h, PK04 Diversity Set (AID 1180); settings: higher = more signal;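 further: RPMI8826 multiple myeloma cell line at 5000 cells per well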
[10] = biological target: E3 ubiquitin-protein ligase XIAP (Homo sapiens) (UniProt P98170); assay: XIAP binders, primary screen, biophysical, small-molecule microarray, fluorescence 635 nm (AID 1181); settings: small-molecule microarray binding, higher = more signal;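 further: score merges 667 nm emission and signal to noise over triplicate slides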
Sequence of E3 ubiquitin-protein ligase XIAP (Homo sapiens) (P98170 whole entry, looked up): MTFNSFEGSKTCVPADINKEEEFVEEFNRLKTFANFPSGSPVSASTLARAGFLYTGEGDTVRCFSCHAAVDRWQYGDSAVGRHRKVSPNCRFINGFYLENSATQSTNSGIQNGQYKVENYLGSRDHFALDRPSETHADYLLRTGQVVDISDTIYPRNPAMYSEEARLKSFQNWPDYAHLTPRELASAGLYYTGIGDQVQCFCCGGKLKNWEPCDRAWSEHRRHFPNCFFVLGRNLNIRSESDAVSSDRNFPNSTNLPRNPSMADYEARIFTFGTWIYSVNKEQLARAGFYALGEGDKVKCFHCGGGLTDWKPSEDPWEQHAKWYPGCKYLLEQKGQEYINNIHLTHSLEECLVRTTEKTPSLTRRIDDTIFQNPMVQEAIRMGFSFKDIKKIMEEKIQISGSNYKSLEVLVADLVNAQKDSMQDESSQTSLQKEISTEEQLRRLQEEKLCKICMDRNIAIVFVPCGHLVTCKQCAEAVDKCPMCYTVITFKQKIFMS

[11] = tested on: XIP peptide (Xip251-270) binding; assay: small-molecule binders of XIP peptide, primary screen, biochemical, small-molecule microarray, fluorescence 635/667 nm, 0.1 µg/mL protein (AID 1182); settings: fluorescent protein binding, 635 nm, higher = more signal, called active from +8 up or from −8 down
XIP peptide (Xip251-270) = assay: small-molecule binders of XIP peptide, primary screen, biochemical, small-molecule microarray, fluorescence 635/667 nm, 0.5 µg/mL protein (AID 1183); settings: small-molecule microarray binding, fluorescence 635 nm; higher = more signal
[12] = Plasmodium falciparum growth inhibition, primary screen, strain 3D7, DAPI fluorescence, 100 nL (AID 1184);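 further: parasites grown inside human red blood cells in medium with human serum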; settings: P. falciparum 3D7 growth, 3 d, higher = more signal
[13] = biological target: Homeobox protein Hox-A13 (Mus musculus) (UniProt Q62424); assay: inhibitors of HoxA13-DNA binding, primary screen, biochemical, fluorescence polarization, labeled oligonucleotide (AID 1185); settings: 15 min, higher = more signal, called active from +8 up or from −8 down
Sequence of Homeobox protein Hox-A13 (Mus musculus) (Q62424 whole entry, looked up): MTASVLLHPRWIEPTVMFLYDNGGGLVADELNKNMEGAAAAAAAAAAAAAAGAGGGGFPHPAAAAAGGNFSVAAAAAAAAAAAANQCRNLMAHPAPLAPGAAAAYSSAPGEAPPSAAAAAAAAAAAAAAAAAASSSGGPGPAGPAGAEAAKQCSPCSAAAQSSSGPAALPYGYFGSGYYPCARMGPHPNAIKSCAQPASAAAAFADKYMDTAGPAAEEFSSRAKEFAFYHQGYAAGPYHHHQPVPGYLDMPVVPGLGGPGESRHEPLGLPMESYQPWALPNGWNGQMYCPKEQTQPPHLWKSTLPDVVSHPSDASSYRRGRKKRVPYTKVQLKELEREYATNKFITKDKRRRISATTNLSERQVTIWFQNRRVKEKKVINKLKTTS

SMILES	z-score [1]	z-score [2]	z-score [3]	composite z-score [4]	z-score [5]	z-score [6]	z-score [7]	z-score [8]	z-score [9]	composite z-score [10]	composite z-score [11]	composite z-score (XIP peptide (Xip251-270))	z-score [12]	z-score [13]
CCCCc1nc2c(c3c1C[C@H](C)OC3)CN(CCC(C)C)CC2	-0.165	-2.07 (inactive)	0.431 (inactive)	-0.847 (inactive)	0.332 (inactive)	-0.674 (inactive)	0.56 (inactive)	-0.104 (inactive)	1.2	0.0133	0.172 (inactive)	0.715	-0.522	-5.63 (inactive)
O=C1[C@H]2[C@H]3[C@H](O)[C@H](O)CC(=NO[C@@H]4O[C@H](CO)[C@@H](O)[C@H](O)[C@H]4O)[C@@H]3CC[C@H]2C(=O)N1Cc1ccc2c(c1)OCO2	-0.191	-0.387 (inactive)	0.0622 (inactive)	0.0922 (inactive)	-0.389 (inactive)	-0.558 (inactive)	-0.494 (inactive)	-0.136 (inactive)	0.36	-0.0552	0.297 (inactive)	0.567	-1.06	-2.63 (inactive)
O=C1C[C@@H](O)[C@@H](O)[C@@H]2[C@@H]3C(=O)N(c4ccc(F)cc4F)C(=O)[C@@H]3CC[C@@H]12	0.685	0.461 (inactive)	0.491 (inactive)	0.374 (inactive)	-0.626 (inactive)	-0.584 (inactive)	-0.385 (inactive)	-0.302 (inactive)	0.481	-0.0735	0.0164 (inactive)	-0.0741	0.452	-0.595 (inactive)
O=C1[C@H]2[C@H]3[C@H](O)[C@H](O)CC(=NOC[C@@H](O)COCc4ccco4)[C@H]3CC[C@H]2C(=O)N1C1CCCCC1	0.0194	-0.563 (inactive)	-0.304 (inactive)	-2.13 (inactive)	0.188 (inactive)	-0.479 (inactive)	0.426 (inactive)	-0.0377 (inactive)	-0.263	0.116	-0.26 (inactive)	-0.37	-1.24	-0.271 (inactive)
O=C1C[C@@H](O)[C@@H](O)[C@@H]2[C@@H]3C(=O)N(c4cccc(Oc5ccccc5)c4)C(=O)[C@@H]3CC[C@@H]12	-0.165	-0.208 (inactive)	0.207 (inactive)	-0.453 (inactive)	-0.708 (inactive)	-0.25 (inactive)	-0.65 (inactive)	-0.644 (inactive)	-0.0298	-0.102	-0.0811 (inactive)	0.726	-0.61	-4.11 (inactive)
COC(=O)CC1OC1[C@H](C)[C@@H](OC)C(C)C (stereo partly specified)	-0.863	-4.59 (inactive)	-1.91 (inactive)	-3.39 (inactive)	0.699 (inactive)	0.748 (inactive)	0.487 (inactive)	0.293 (inactive)	-1.43	-0.313	-0.0835 (inactive)	-0.739	0.599	-4.65 (inactive)
CCN1C(=O)[C@H]2[C@H]3[C@H](O)[C@H](O)CC(=NOC(C)CN4CCCCc5nc(C)c(C)cc54)[C@@H]3CC[C@H]2C1=O (stereo partly specified)	-1.3	-0.0913 (inactive)	-0.669 (inactive)	0.301 (inactive)	-0.418 (inactive)	0.002 (inactive)	0.538 (inactive)	1.2 (inactive)	-0.889	-0.211	0.746 (inactive)	0.196	0.0706	-1.48 (inactive)
CC(C)CON=C1C[C@@H](O)[C@@H](O)[C@@H]2[C@@H]3C(=O)N(C[C@@H]4CCCO4)C(=O)[C@@H]3CC[C@H]12	0.511	-0.138 (inactive)	-0.594 (inactive)	-0.849 (inactive)	0.884 (inactive)	-0.776 (inactive)	-0.353 (inactive)	0.0723 (inactive)	0.139	-0.174	-0.125 (inactive)	0.0241	-0.421	-1.58 (inactive)
C[C@@H]1C=CCC(=O)OC[C@H](C)C(=O)N2CCC[C@H]2C(=O)OC1	0.613	0.516 (inactive)	-0.0084 (inactive)	-0.697 (inactive)	-0.549 (inactive)	0.21 (inactive)	0.686 (inactive)	0.528 (inactive)	0.575	-0.0416	-0.318 (inactive)	0.827	0.207	-0.596 (inactive)
